# Screening results: PubChem, National Center for Advancing Translational Sciences (NCATS)
# Most compounds without a hit are left out; they make up all but 2.4% or so of the library.
# D2 PAM-1 = positive allosteric modulators of human D2 dopamine receptor. P14416. HEK293 T-REx D2, calcium flux, EC20 dopamine potentiation. potentiation, % at 10 µM. hit rate 0.34% among 340,000. AID 485347;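 active = potentiation over 3 SD above the plate norm, cut at about 30% in these data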; also: 0% is about no effect
# Target sequence (P14416 whole entry, looked up): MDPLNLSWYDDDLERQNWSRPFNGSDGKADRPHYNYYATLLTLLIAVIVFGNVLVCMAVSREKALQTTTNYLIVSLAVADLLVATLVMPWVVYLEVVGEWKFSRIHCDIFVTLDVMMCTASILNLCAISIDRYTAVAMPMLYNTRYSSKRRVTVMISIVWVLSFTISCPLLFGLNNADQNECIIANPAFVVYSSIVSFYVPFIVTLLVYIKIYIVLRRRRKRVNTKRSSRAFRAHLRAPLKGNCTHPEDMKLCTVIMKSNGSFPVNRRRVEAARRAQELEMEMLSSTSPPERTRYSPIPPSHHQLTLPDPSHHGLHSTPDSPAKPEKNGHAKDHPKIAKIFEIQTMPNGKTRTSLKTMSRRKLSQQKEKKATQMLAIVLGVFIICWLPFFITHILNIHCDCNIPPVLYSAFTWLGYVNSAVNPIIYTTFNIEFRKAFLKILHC
#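 Using a no-wash calcium dye in inducible, force-coupled HEK293 Trex cells expressing D2, we tracked fluorescence each second for 180 s after compound, then for 180 s after EC20 dopamine to detect augmented signalling.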
# D2 ag-1 = D2 dopamine receptor (human) agonism; AID 485358; hit rate 0.53% among 340,000; HEK293 T-REx D2 cells, calcium flux agonist mode; P14416; activation, % at 2 µM;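 active = activation over 3 SD above normal in the single-dose calcium agonist read, cut at about 30% in these data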; also: 0% is about no effect
#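 In this primary screen, compounds producing a positive calcium signal within 180 s of addition to tetracycline-induced, force-coupled HEK293 Trex D2 cells are flagged; cells are dye-loaded with a no-wash calcium kit beforehand.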
# D2 ag-2 = agonists of human D2 dopamine receptor (beta-arrestin); activation, % (test concentration not listed); DiscoveRx PathHunter D2 beta-arrestin, luminescence, 90 min; 100% = 57 uM dopamine signal; P14416; hit rate 0.084% among 360,000; in the data active = activation above about 40%
#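 DiscoveRx PathHunter D2 beta-arrestin cells (2,100/well) attached overnight, then compound-stimulated 90 min at 37 C in HBSS/10 mM HEPES/0.1% Tween-20 buffer; beta-galactosidase complementation read by luminescence after 1 h at ambient temperature. Dopamine 57 uM final (EC100) as control.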
# D2 PAM-2 = potentiates the human D2 dopamine receptor allosterically; DiscoveRx D2 beta-arrestin cells, luminescence, 90 min; 100% = 57 uM dopamine signal; hit rate 0.23% among 360,000; potentiation, % (no concentration beside the values); in the data active = potentiation above about 50%
#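 PathHunter beta-arrestin assay in DiscoveRx D2 cells. Compounds were added with an EC20 of dopamine (50 nM final) for 90 min at 37 deg C. Luminescence was read 1 h after detection reagent, with 57 uM dopamine as the EC100 control.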
# D2 antagonist = antagonists of human D2 dopamine receptor; HEK293 TREx D2 cells, calcium flux, dopamine EC80; inhibition, % at 10 µM; hit rate 2% among 340,000; AID 485344; in the data active = inhibition above about 30%; inactive = below that, where a call was filed; also: 0% is about no effect
#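 Dopamine at EC80 is the agonist stimulus; test compounds precede it by 180 s. Calcium flux read kinetically in a force-coupled, inducible HEK293 T-REx D2 cell line.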
# * = called active by the depositor; / = no result shown.
SMILES,D2 PAM-1,D2 ag-1,D2 ag-2,D2 PAM-2,D2 antagonist
CCN(CC(=O)Nc1ccc(NC(C)=O)cc1)C(=O)/C=C/c1ccco1,1,1,-1,5,-2
Clc1ccc(OCCNCCc2ccccc2)cc1,-22,3,0,-6,54*
CC(=O)Nc1cccc(-c2nnc(SCC(=O)c3cc([N+](=O)[O-])ccc3Cl)o2)c1,4,/,/,/,/
Cc1cc(Br)ccc1NS(=O)(=O)c1c(C)[nH]c(=O)[nH]c1=O,0,0,-4,-3,1
COc1ccc(OCc2cccc(C(=O)O)c2)cc1,3,1,-1,-9,35*
Cc1ccc(C)c(N2CCN(CCCNC(=O)CCC(=O)N3CCOc4ccc(Cl)cc43)CC2)c1,-23,4,/,/,56*
COc1cc(CN(C(=O)c2ccc(OC(C)C)cc2)c2ccccn2)cc(OC)c1OC,11,/,/,/,/
COc1ccc(-c2noc(CN(C)S(=O)(=O)c3ccc(Cl)cc3)n2)cc1OC,45*,1,2,10,0
COc1ccc(-c2nc(-c3ccncc3)no2)c(OC)c1,14,0,1,-14,58*
O=C(COc1ccc(Cl)cc1)NCC(c1cccs1)S(=O)(=O)c1ccc(F)cc1 (stereo not drawn),-6,1,/,/,/
COC(=O)C(C(C)=O)C1=C/C(=N\S(=O)(=O)c2ccc(C)cc2)c2ccccc2C1=O (stereo not drawn),-4,1,8,50*,-4
CC(=O)CSc1nnc2[nH]c(=O)cc(N)n12,9,1,/,/,/
Nc1ccccc1C(=O)NCc1ccc(F)cc1,3,0,2,-2,-7
Cc1nc2ccccc2c(=O)n1/N=C/c1ccc(O)c(O)c1O,0,0,48*,10,6
COc1ccccc1CN1CCc2c([nH]c3ccccc23)C1,-19,4,-4,-69,53*
CCOc1ccc(S(=O)(=O)N2CCCCC2)cc1NC(=O)Cc1ccsc1,5,2,10,3,34*
Cc1ccc2c(C)c(C(=O)N3CCN(Cc4ccc5c(c4)OCO5)CC3)oc2c1C,-7,0,8,-32,5
COc1ccc(OC)c(NC(=O)C(=O)NNC(=O)c2cccs2)c1,20,0,0,5,38*
Cc1nc(-n2nnc3ccccc32)c2c3c(sc2n1)CCCC3,-6,-1,-1,-4,-15
Cc1c(Cl)cccc1NC(=O)CCOc1ccccc1,15,-3,/,/,/
COc1cc2c3nnc(-c4ccc(F)cc4)c-3cn(Cc3ccccc3)c2cc1OC,1,0,50*,7,29
COc1ccc(C(CNC(=O)c2ccc(-c3ccccc3Cl)o2)N2CCOCC2)cc1 (stereo not drawn),-39,1,-4,-40,66*
O=C(Nc1ccc(S(=O)(=O)N2CCCC2)cc1)c1ccc(CN2CCOCC2)cc1,13,2,-1,-3,-6
CCOc1ccc(-c2c(C(=O)N/N=C(\C)c3cccs3)nnn2-c2nonc2N)cc1,74*,4,-9,-5,-17
O=C(Nc1ccnn1C1CCN(Cc2ccccc2)CC1)c1ccccc1Cl,-24,-1,-7,-25,7
CC(C)c1nc(SCC(=O)Nc2nccs2)c2ccccc2n1,-28,0,-3,-5,-5
CC(c1ccccc1)n1cc(C(=O)NCC2CCCO2)nn1 (stereo not drawn),-12,0,-4,-4,40*
COc1ccccc1N1CCN(C2CCCC(C)C2)CC1 (stereo not drawn),-22,0,-2,-23,34*
COc1cccc(N2CCN(C(=O)C3CCC(CNS(=O)(=O)c4ccc(Br)s4)CC3)CC2)c1 (stereo not drawn),5,0,/,/,/
